Data from PubChem BioAssay.
Several values for one entry are separate records, joined by “and”; a condition that tells them apart may be missing. Identical values can stand only once. A number with no mark means an inactive call. For some assays here: Entries with a potency or affinity are not part of this list. Activity calls are given as the source filed them. Unless noted, how the calls were made is not given here.

Experiments:
[1] = antimalarial activity against Dd2 strain (AID 2302;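 active means growth inhibition above 50% at the single 2 µM test dose, taken to imply half-maximal potency below 2 µM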;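 further: 0% = DMSO untreated growth and 100% = chloroquine plus artemisinin killed control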); settings: P. falciparum Dd2 in RBCs, LDH growth readout, 72 h; at 2 µM; hits give high values
[2] = HepG2 cytotoxicity, primary screen, cytotoxicity control for P. falciparum antimalarial project, cell-based, ATP luminescence (AID 2303;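 active means inhibition above 50%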;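 further: 0% = DMSO wells and 100% = digitonin-killed cells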); settings: HepG2 viability, 24-48 h, at 10 µM, hits give high values
[3] = molecular target: L-lactate dehydrogenase (Plasmodium falciparum (isolate CDC / Honduras)) (UniProt Q27743); assay: PfLDH activity inhibition – cell lysate, 3D7 strain, counter-screen for P. falciparum growth inhibition project (AID 2304);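 further: 0% = vehicle and 100% = reference inhibitor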; settings: P. falciparum 3D7 crude extract, LDH APAD/NBT absorbance; at 2 µM; hits give high values
[4] = inhibition of 3D7 malaria parasite growth – strain 3D7 (AID 2306);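 further: 0% = DMSO wells and 100% = chloroquine plus artemisinin control wells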; settings: P. falciparum 3D7 erythrocytic growth, LDH absorbance, 72 h; at 2 µM; hits give high values
[5] = molecular target: Calcium-dependent protein kinase 1 (Plasmodium falciparum (isolate 3D7)) (UniProt P62344); assay: PfCDPK1 kinase inhibitors, biochemical, TCAMS library (AID 1159585; cut-off not given, nearly all actives have IC50 up to about 0.98 µM;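 further: inhibitors leave more ATP so luminescence rises with inhibition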); settings: recombinant PfCDPK1, Kinase-Glo ATP depletion luminescence
[6] = molecular target: Plasmodium falciparum protein kinase 6 (PK6, PF3D7_1337100) (UniProt Q8IDW1); assay: PfPK6 kinase inhibitors, biochemical, TCAMS library (AID 1159586); settings: recombinant PfPK6, Kinase-Glo ATP depletion luminescence
[7] = molecular target: Protein kinase 7 (PK7), Plasmodium falciparum 3D7 (PF3D7_0213400) (UniProt Q7YTF7); assay: inhibition of Plasmodium PK7 catalytic activity – biochemical, TCAMS antimalarial set, Kinase-Glo luminescence (AID 1159587); settings: recombinant PfPK7, Kinase-Glo ATP depletion luminescence
[8] = molecular target: Calcium-dependent protein kinase 4 (Plasmodium falciparum (isolate 3D7)) (UniProt Q8IBS5); assay: PfCDPK4 kinase inhibitors, biochemical, TCAMS library (AID 1159588; cut-off not given, nearly all actives have IC50 up to about 0.91 µM); settings: recombinant PfCDPK4, Kinase-Glo ATP depletion luminescence
Sequence of Calcium-dependent protein kinase 4 (Plasmodium falciparum (isolate 3D7)) (Q8IBS5 whole entry, looked up): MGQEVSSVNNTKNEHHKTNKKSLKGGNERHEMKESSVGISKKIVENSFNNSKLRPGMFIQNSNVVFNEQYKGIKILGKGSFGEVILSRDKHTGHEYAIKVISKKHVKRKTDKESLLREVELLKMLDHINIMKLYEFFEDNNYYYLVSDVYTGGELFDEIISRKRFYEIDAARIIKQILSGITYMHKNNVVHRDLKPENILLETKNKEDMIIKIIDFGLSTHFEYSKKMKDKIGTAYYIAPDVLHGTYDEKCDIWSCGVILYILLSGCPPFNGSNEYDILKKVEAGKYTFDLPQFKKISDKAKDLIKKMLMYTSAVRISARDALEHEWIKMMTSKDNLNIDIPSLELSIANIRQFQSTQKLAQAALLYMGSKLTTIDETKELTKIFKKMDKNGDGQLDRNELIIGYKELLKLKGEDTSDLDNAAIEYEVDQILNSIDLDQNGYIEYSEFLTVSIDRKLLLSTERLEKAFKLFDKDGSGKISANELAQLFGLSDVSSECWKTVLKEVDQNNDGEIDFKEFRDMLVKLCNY

Sequence of L-lactate dehydrogenase (Plasmodium falciparum (isolate CDC / Honduras)) (Q27743 whole entry, looked up): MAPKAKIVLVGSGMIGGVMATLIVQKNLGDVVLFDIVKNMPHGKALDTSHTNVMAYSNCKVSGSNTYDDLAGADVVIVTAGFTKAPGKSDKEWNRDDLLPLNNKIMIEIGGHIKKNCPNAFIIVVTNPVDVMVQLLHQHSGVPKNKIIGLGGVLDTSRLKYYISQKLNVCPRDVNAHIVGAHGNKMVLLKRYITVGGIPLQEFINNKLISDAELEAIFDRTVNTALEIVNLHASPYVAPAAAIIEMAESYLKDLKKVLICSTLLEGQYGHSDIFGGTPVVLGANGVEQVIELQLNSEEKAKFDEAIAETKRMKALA
Sequence of Calcium-dependent protein kinase 1 (Plasmodium falciparum (isolate 3D7)) (P62344 whole entry, looked up): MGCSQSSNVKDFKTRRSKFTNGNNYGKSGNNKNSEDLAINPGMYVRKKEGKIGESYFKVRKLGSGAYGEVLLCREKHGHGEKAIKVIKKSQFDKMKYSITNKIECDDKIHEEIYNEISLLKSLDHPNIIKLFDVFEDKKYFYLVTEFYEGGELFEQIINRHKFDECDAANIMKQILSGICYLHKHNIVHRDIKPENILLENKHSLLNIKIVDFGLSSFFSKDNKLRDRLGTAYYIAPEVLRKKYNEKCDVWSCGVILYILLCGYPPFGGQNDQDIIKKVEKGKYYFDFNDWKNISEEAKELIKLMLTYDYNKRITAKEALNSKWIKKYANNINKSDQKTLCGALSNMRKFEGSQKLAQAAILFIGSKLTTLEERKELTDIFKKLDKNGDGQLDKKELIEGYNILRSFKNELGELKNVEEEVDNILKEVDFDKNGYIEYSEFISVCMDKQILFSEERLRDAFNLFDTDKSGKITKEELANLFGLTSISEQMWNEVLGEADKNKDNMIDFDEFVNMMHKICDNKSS
Sequence of Plasmodium falciparum protein kinase 6 (PK6, PF3D7_1337100) (Q8IDW1 1-305): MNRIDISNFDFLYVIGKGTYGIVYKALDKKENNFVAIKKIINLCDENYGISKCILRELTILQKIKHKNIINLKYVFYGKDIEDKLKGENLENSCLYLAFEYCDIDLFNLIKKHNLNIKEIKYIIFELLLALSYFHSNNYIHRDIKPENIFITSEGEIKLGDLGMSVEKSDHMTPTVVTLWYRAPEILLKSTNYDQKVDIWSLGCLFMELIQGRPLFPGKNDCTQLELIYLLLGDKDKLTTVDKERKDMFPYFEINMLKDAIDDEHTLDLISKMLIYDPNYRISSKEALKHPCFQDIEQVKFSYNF
Sequence of Protein kinase 7 (PK7), Plasmodium falciparum 3D7 (PF3D7_0213400) (Q7YTF7 1-343): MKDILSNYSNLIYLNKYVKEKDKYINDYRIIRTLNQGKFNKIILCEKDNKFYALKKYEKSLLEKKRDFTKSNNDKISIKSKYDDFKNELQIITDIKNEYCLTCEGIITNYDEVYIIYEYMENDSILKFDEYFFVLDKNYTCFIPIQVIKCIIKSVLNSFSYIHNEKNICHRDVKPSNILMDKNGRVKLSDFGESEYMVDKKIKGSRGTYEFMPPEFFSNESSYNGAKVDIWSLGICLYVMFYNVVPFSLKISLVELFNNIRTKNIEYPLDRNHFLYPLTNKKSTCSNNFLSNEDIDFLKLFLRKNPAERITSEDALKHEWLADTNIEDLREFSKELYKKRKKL

Row | SMILES | growth inhibition [1] | inhibition [2] | inhibition [3] | growth inhibition [4] | outcome [5] | outcome [6] | outcome [7] | outcome [8]
1 | COc1ccc(CNCc2ccc(F)cc2)cc1-c1ccc(OC)c(S(=O)(=O)NCCN2CCCC2)c1 | 88% (active) | 24% | 5% | 101% (active) | inactive | inactive | inactive | inactive
2 | COc1cccc(CNC(=O)c2cnc(N3CCN(c4ccncc4)CC3)c(Cl)c2)c1 | 12% | 25% | 5% | 89% (active) | inactive | inactive | inactive | inactive
3 | O=C(NCCCCN1CCCC2c3ccc(O)cc3CCC21)c1ccc(-c2ccccc2)cc1 (stereo not given) | 25% and 7% | 32% and 26% | -8% and 3% | 96% (active) | inactive | inactive | inactive | inactive
4 | O=C(NCCCCN1CC[C@@H]2c3cccc(O)c3CC[C@H]21)c1ccc(-c2ccccc2)cc1 | 50% (active) | 23% | 2% | 81% (active) | inactive | inactive | inactive | inactive
5 | CC(C)(C)c1ccc(CN2CCC(NC(=O)c3ccc(-c4ccccc4Cl)s3)CC2)cc1 | 29% | 36% | 4% | 84% (active) | inactive | inactive | inactive | inactive
6 | COc1ccc2nccc([C@@H](O)CN3CCC(NCc4ccc5nnsc5c4)CC3)c2c1 | 0% | 16% | 5% | 99% (active) | inactive | inactive | inactive | inactive
7 | Cc1cccc(C=NNc2cc(C)nc3ccc(F)cc23)n1 | 45% | 1% | 3% | 95% (active) | inactive | inactive | inactive | inactive
8 | O=C(Nc1cccc(C(F)(F)F)c1)Nc1ccc(Cl)c(Cl)c1 | 100% (active) | 5% | -4% | 100% (active) | inactive | inactive | inactive | inactive
9 | O=C(NC1CCN(Cc2ccccc2)CC1)c1ccc(-c2nc3cc(F)c(F)cc3[nH]2)s1 | 97% (active) | 6% | 1% | 101% (active) | inactive | inactive | inactive | inactive
10 | COc1ccc(C2C(C(=O)Nc3ccccc3)=C(C)Nc3c(C(=O)Nc4ccccc4)cnn32)cc1 (stereo not given) | 66% (active) | 13% | -1% | 85% (active) | inactive | inactive | inactive | inactive
11 | N#CC(c1ccc(Br)cc1)c1ccc2c(C(F)(F)F)cc(C(F)(F)F)nc2n1 (stereo not given) | 98% (active) | 75% (active) | -2% | 101% (active) | inactive | inactive | inactive | inactive
12 | CCc1cn(CC(=O)N(CCOc2ccc(-c3ccc(C(F)(F)F)cc3)cc2)CCN(CC)CC)c(SCc2ccc(F)cc2)nc1=O | 29% | 46% | -3% | 95% (active) | inactive | inactive | inactive | inactive
13 | Clc1ccc2c(NN=Cc3cccnc3)ccnc2c1 | 86% (active) | -9% | 3% | 100% (active) | inactive | inactive | inactive | inactive
14 | CCCC(C)Nc1nc(C)cc(N[C@@H](CC(C)C)C(=O)NCc2ccc(C)cc2)n1 (stereo not given in full) | 51% (active) | 16% | -1% | 98% (active) | inactive | inactive | inactive | inactive
15 | OC(CNc1ccnc(Nc2cccc(Cl)c2)n1)c1cccc(C(F)(F)F)c1 (stereo not given) | 98% (active) | 11% | 4% | 101% (active) | inactive | inactive | inactive | inactive
16 | Cc1[nH]c2cccc(F)c2c(=O)c1Cc1ccc(Cl)cc1 (tested in a mixture with another compound) | 94% (active) and 92% (active) | 7% and 6% | 5% | 94% (active) and 93% (active) | inactive | inactive | inactive | inactive
17 | CCCC(C)Nc1nc(C)cc(N[C@@H](CC(C)C)C(=O)NCCOc2ccccc2)n1 (stereo not given in full) | 28% | 15% | 1% | 93% (active) | inactive | inactive | inactive | inactive
18 | FC(F)(F)c1cccc(C=NNc2nc3ccccc3[nH]2)c1 | 99% (active) | 1% | 0% | 101% (active) | inactive | inactive | inactive | inactive
19 | O=C(Nc1ccc(C(F)(F)F)cc1)Nc1ccccc1N1CCNCC1 | 69% (active) | 39% | 4% | 94% (active) | inactive | inactive | inactive | inactive
20 | O=c1cc(NCCCNCc2cc(Cl)cc(Cl)c2OCc2ccccc2)[nH]c2ccccc12 | 50% (active) | -4% | -2% | 91% (active) | inactive | inactive | inactive | inactive

Row | SMILES | growth inhibition [1] | inhibition [2] | inhibition [3] | growth inhibition [4] | outcome [5] | outcome [6] | outcome [7] | outcome [8]
21 | COc1ccccc1NC(=O)c1cc(C(=O)c2cc(Cl)ccc2O)cn(-c2ccccc2OC)c1=O | 31% | 9% | 7% | 92% (active) | inactive | inactive | inactive | inactive
22 | O=C(c1ccc(Cl)cc1)N1CCOC(CCN2CCC(c3ccccc3)CC2)(c2ccc(Cl)c(Cl)c2)C1 (stereo not given) | 68% (active) | 19% | 3% | 98% (active) | inactive | inactive | inactive | inactive
23 | CCNc1cc(C)nc(Nc2ccc(NS(=O)(=O)c3ccccc3)cc2)n1 | 54% (active) | 41% | -3% | 100% (active) | inactive | inactive | inactive | inactive
24 | COc1ccc2nc(C)cc(NN=Cc3ccccc3Cl)c2c1 | 100% (active) | 0% | 5% | 100% (active) | inactive | inactive | inactive | inactive
25 | CC(=O)N/N=C/[C@H](CCc1ccccc1)NC(=O)[C@H](CC(C)C)NC(=O)c1ccc(OCCN2CCOCC2)cc1 | 87% (active) | 4% | -9% | 96% (active) | inactive | inactive | inactive | inactive
26 | Cc1nc(-c2ccc(-c3ccc(NC(=O)c4coc5ccc(N6C[C@@H](C)N[C@@H](C)C6)cc45)cc3)c(C)c2)no1 | 88% (active) | 1% | 1% | 101% (active) | inactive | inactive | inactive | inactive
27 | Cc1cc(O)c(-c2cc(C(=O)Nc3cccnc3)[nH]n2)cc1C | 97% (active) | 12% | -7% | 97% (active) | inactive | inactive | inactive | inactive
28 | Cc1noc(C)c1-c1cccc(CNCc2cccc(-c3csc(-c4nc5ccccc5[nH]4)c3)c2)c1 | 74% (active) | 32% | -7% | 100% (active) | inactive | inactive | inactive | inactive
29 | O=C(Nc1cccc(-c2ccc(-c3nc4ccc(F)cc4[nH]3)cc2)c1)c1cccnc1 | 92% (active) | 27% | -4% | 101% (active) | inactive | inactive | inactive | inactive
30 | O=C(Nc1cccc(C(F)(F)F)c1)N1CCOC(CCN2CCC3(CCc4ccccc43)CC2)(c2ccc(Cl)c(Cl)c2)C1 (stereo not given) | 70% (active) | 31% | 0% | 99% (active) | inactive | inactive | inactive | inactive
31 | O=C(CCCCCNC(=O)c1ccc(O)c(-c2ccc(Cl)c(Cl)c2)c1)NCCN1CCCCC1 | 1% | -4% | 0% | 93% (active) | inactive | inactive | inactive | inactive
32 | c1ccc(CN2CCC(NCc3ccc(-c4ccc(CNC5CCCC5)cc4)cc3)CC2)cc1 | 98% (active) | 24% | -4% | 101% (active) | inactive | inactive | inactive | inactive
33 | CCN(CC)c1cc(C)c2cc(NC(=O)c3cc(=O)c4ccccc4o3)ccc2n1 | 67% (active) | 14% | 1% | 97% (active) | inactive | inactive | inactive | inactive
34 | CN(C)CCOc1cc(NC(=O)Nc2ccc(-c3ccncc3)c(C(F)(F)F)c2)ccc1Cl | 79% (active) | 36% | 3% | 100% (active) | inactive | inactive | inactive | inactive
35 | CC(C)(CNC(=O)[C@@H]1CCCN(Cc2ccc(Cl)cc2)C1)c1nc(-c2ccc(Cl)c(O)c2)c(-c2ccncc2)[nH]1 | 37% | 66% (active) | -2% | 97% (active) | inactive | inactive | inactive | inactive
36 | CCc1cc2c(N)nc(N)nc2nc1-c1ccccc1 | -1% | 18% | 6% | 91% (active) | inactive | inactive | inactive | inactive
37 | O=C(Nc1cc(Cl)c(Cl)cc1NC(=O)c1cccc(-c2ccccc2)c1O)c1cccc(-c2ccccc2)c1O | 100% (active) | 79% (active) | 2% | 100% (active) | inactive | inactive | inactive | inactive
38 | CCCc1cc(Cc2cnc(N)nc2N)cc(CCC)c1OC | 1% | 18% | 1% | 92% (active) | inactive | inactive | inactive | inactive
39 | O=C(/C=C/c1ccc(Cl)c(Cl)c1)NC1CCC(CN2CCC(c3c[nH]c4ccncc34)CC2)CC1 (stereo not given) | 96% (active) | 16% | -1% | 100% (active) | inactive | inactive | inactive | inactive
40 | O=S(=O)(NCCN1CCCC1)c1cccc(-c2ccccc2CNC2Cc3ccccc3C2)c1 | 76% (active) | 35% | -3% | 99% (active) | inactive | inactive | inactive | inactive
